The values that follow come from PubChem BioAssay (NCI).

Each structure is given as a SMILES string. About 79,000 compounds went through this panel and 15% of them were active in at least one assay; those are over-represented in the sample as a whole. A number with no mark means an inactive call. The source made the active and inactive calls. No stated cut-off is given here; in the data, active means growth inhibition above about 70%; inactive means the rest.

Assay [1] is described as follows: NCI Yeast Anticancer Drug Screen. Data for the rad50 strain (AID 155).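 Further: 0% = growth of vehicle-only cultures of the same strain.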 The note with it: S. cerevisiae rad50 strain growth inhibition; at 50.0 µM; stronger effect = higher value. The essentials:
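Readout: growth inhibition relative to vehicle-treated cultures. Compound exposure was carried out in a genetically defined yeast strain deficient in DNA damage repair.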

Assay [2] can be described thus: NCI Yeast Anticancer Drug Screen. Data for the mec2-1 strain (AID 157). The note with it: S. cerevisiae mec2-1 strain, at 50.0 µM, stronger effect = higher value. The procedure, abridged: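 Each compound was tested on mec2-1 yeast, a strain altered in DNA damage repair or cell cycle control. Growth inhibition is reported relative to vehicle.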
A short description of assay [3]: NCI Yeast Anticancer Drug Screen. Data for the sgs1 mgt1 strain (AID 161).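 Further: 0% = growth of cultures given vehicle only.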 As to conditions: S. cerevisiae sgs1 mgt1 strain, at 50.0 µM, stronger effect = higher value. The procedure, abridged: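 Read-out: growth inhibition vs vehicle controls. Cells: mutant yeast strain deficient in DNA damage repair.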
Assay [4] can be described thus: NCI Yeast Anticancer Drug Screen. Data for the cln2 rad14 strain (AID 165).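 Further: 0% = growth equal to vehicle treated cultures.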 The note with it: S. cerevisiae cln2 rad14 strain, at 50.0 µM, stronger effect = higher value. The procedure, abridged:
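Test compounds were added to cln2 rad14 yeast cultures; inhibition of growth was then determined by comparison with vehicle treatment.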

Assay [5] is described as follows: NCI Yeast Anticancer Drug Screen. Data for the bub3 strain (AID 167). The note with it: S. cerevisiae bub3 mutant strain, at 50.0 µM, stronger effect = higher value. The procedure, abridged:
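Readout: yeast growth inhibition, expressed relative to vehicle-only wells. The test organism is a mutant strain from a panel with lesions in DNA repair or checkpoint genes.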

Assay [6] in a line: NCI Yeast Anticancer Drug Screen. Data for the mlh1 rad18 strain (AID 175). The note with it: S. cerevisiae mlh1 rad18 strain growth inhibition; at 50.0 µM; stronger effect = higher value. The procedure, abridged:
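Inhibition values reflect reduced growth of mutant yeast versus vehicle-treated controls following compound exposure; the mutations affect DNA damage repair.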

For the molecule `CC(C)SC1SCC2C(=O)N(C)C3(CC3C)C(=O)OCC(NC(=O)c3nc4ccccc4cc3O)C(=O)NC(C)C(=O)N(C)C1C(=O)N(C)C1(CC1C)C(=O)OCC(NC(=O)c1nc3ccccc3cc1O)C(=O)NC(C)C(=O)N2C` (stereo not given), the growth inhibition in assay [1] was 70.4% (active); in assay [2], 68%; in assay [3] it was 78% (active); in assay [4] it was 73.8% (active); in assay [5] it was 78.8% (active); in assay [6], 81.2% (active).

Regarding `Nc1nnc2nc(CC(=O)c3ccc(F)cc3)c(CC(=O)c3ccc(F)cc3)nn12`, the growth inhibition in assay [1] was -3.6%; in assay [2] it was 30.3%; in assay [3] it was 6.6%; in assay [4], -2.7%; in assay [5], 1.2%; in assay [6], 6.7%.

Consider `CC(C)C(O)(c1ccccc1)C(O)(c1ccccc1)C(C)C` (stereo not given), for which the growth inhibition in assay [1] is 99.5% (active); in assay [2], 99.6% (active); in assay [3] it was 99.5% (active); in assay [4] it was 99% (active); in assay [5], 99.5% (active); in assay [6], 99.5% (active).

For `C/C(CC(C)C)=N/NC(N)=S`, the growth inhibition is 14.9% in assay [1]; 0.7% in assay [2]; 1.35% in assay [3]; -23.1% in assay [4]; 32.6% in assay [5]; 30.4% in assay [6].

With `CCN(CC)CCC(O)(Cc1ccccc1)c1cccc(Cl)c1` (stereo not given), the growth inhibition in assay [1] is 21.6%; in assay [2], 7.95%; in assay [3], 5.75%; in assay [4], -67.5%; in assay [5], 16.6%; in assay [6], 21.4%.

With `O=[N+]([O-])C1=C(c2ccccc2)SC(Br)=C(c2ccccc2)S1`, the growth inhibition in assay [1] was -1.2%; in assay [2], 9.7%; in assay [3] it was 3.2%; in assay [4], -0.6%; in assay [5], 3.35%; in assay [6], 7.65%.

As to `O=C(Cl)CCc1ccnc2ccccc12`, the growth inhibition in assay [1] is 0.5%; in assay [2], 3.25%; in assay [3], 4.2%; in assay [4] it was -8.45%; in assay [5], 2.4%; in assay [6] it was 11.2%.

Regarding `CC(C)OC(=O)c1cc(N)ccc1Cl`, the growth inhibition was 29.1% in assay [1]; 23.4% in assay [2]; 17.4% in assay [3]; 2.45% in assay [4]; 38.4% in assay [5]; 34% in assay [6].

For the molecule `CCCCCCCCCSc1nc2ccccc2s1`, the growth inhibition in assay [1] was 12.8%; in assay [2] it was 6.25%; in assay [3], 18.2%; in assay [4], 5.45%; in assay [5], 14.5%; in assay [6] it was -10.1%.

`NC(N)=NC(N)=Nc1ccc(C(=O)O)cc1`: the growth inhibition is -7.4% in assay [1]; 5.95% in assay [2]; -26.8% in assay [3]; -29.2% in assay [4]; -68% in assay [5]; -4% in assay [6].

Consider `COc1ccc(-n2c(CCCC(=O)O)nc3c2C(=O)c2ccccc2C3=O)cc1`, for which the growth inhibition in assay [1] was 20.4%; in assay [2], 23.8%; in assay [3], 25.5%; in assay [4], 17.1%; in assay [5], 25.1%; in assay [6], 33.5%.

On to `CCOC(=O)C(C)Oc1ccc(Cl)cc1` (stereo not given), for which the growth inhibition was -7.85% in assay [1]; -14.9% in assay [2]; -13.1% in assay [3]; -44.1% in assay [4]; -6.3% in assay [5]; 1.8% in assay [6].

As for `Oc1cccc(N=Cc2ccccc2O)c1`, the growth inhibition was 4.3% in assay [1]; -4.85% in assay [2]; 0.15% in assay [3]; -18.8% in assay [4]; -5.15% in assay [5]; 0.15% in assay [6].

With `C(=N\NC1=NCCN1)/c1ccccc1`, the growth inhibition is -1.35% in assay [1]; -9.05% in assay [2]; 5.6% in assay [3]; -36.8% in assay [4]; -7.4% in assay [5]; 13.3% in assay [6].

`C[C@H](OCc1ccccc1)C(=O)N1CCS(=O)(=O)N2CCC[C@@H]2C1=O`: the growth inhibition was 5.05% in assay [1]; -19.1% in assay [2]; -18.2% in assay [3]; 19.4% in assay [4]; -5.9% in assay [5]; -17.9% in assay [6].

As to `Cn1nc(-c2ccc(Cl)c(Cl)c2)[n+]([O-])c2c(=O)n(C)c(=O)nc1-2`, the growth inhibition in assay [1] was 88.8% (active); in assay [2] it was 92.1% (active); in assay [3], 88.8% (active); in assay [4], 89% (active); in assay [5], 85.3% (active); in assay [6] it was 91.3% (active).

`COc1ccccc1NC(=O)C1=C(C)NC(C)=C(C(=O)Nc2ccccc2OC)C1c1cccc2ccccc12`: the growth inhibition in assay [1] was 28.4%; in assay [2] it was -2.35%; in assay [3], -18.2%; in assay [4], 29.4%; in assay [5], 6.65%; in assay [6], 0.5%.

Take `O=C1C(c2ccccc2)=[N+]([O-])c2cc([N+](=O)[O-])ccc21`: the growth inhibition was -15.8% in assay [1]; 5.65% in assay [2]; 13.8% in assay [3]; 23.2% in assay [4]; 14.8% in assay [5]; 36% in assay [6].

In the case of `C[C@]12CC[C@@H]3c4ccc(OP(=O)(O)O)cc4CC[C@H]3[C@@H]1CCC2=O`, the growth inhibition in assay [1] was -7%; in assay [2], 4.9%; in assay [3], -22.7%; in assay [4] it was -23.9%; in assay [5], -24.6%; in assay [6] it was -14.1%.

`CCOC(=O)C(=CN(C)c1ccc([N+](=O)[O-])cc1)C(=O)OCC`: the growth inhibition in assay [1] was 0.15%; in assay [2] it was 6.65%; in assay [3], 15.6%; in assay [4], 12.1%; in assay [5], 24.4%; in assay [6], 15.5%.
